The values that follow come from PubChem BioAssay (NCATS).

Inconclusive results are not listed. A call without a number means that no potency is given here. Active and inactive are the calls of the source. Unless noted, calls come from the whole dose curve; as a rule, active = well fitted curve in the direction sought with a large enough effect; inconclusive = small, poorly fitted or top-dose-only effect, or another doubt; inactive = no such curve, though single readings can be large; an effect the other way counts as inactive or inconclusive.

T1 sequence (P78324 whole entry, looked up, the tested form may be a part): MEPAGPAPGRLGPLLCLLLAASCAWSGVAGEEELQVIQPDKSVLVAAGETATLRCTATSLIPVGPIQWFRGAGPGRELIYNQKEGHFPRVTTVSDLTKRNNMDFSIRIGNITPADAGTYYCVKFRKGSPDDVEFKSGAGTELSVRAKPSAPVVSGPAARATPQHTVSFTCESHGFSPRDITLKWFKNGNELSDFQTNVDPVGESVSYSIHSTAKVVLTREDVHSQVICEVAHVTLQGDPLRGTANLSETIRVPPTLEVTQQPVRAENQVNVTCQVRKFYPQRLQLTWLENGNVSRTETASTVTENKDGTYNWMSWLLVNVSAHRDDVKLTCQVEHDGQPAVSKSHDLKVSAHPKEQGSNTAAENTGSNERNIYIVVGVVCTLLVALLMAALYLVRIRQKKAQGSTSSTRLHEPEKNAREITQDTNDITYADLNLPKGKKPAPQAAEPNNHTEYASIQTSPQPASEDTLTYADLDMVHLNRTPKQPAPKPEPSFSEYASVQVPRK
T1 sequence (Q08722 whole entry, looked up, the tested form may be a part): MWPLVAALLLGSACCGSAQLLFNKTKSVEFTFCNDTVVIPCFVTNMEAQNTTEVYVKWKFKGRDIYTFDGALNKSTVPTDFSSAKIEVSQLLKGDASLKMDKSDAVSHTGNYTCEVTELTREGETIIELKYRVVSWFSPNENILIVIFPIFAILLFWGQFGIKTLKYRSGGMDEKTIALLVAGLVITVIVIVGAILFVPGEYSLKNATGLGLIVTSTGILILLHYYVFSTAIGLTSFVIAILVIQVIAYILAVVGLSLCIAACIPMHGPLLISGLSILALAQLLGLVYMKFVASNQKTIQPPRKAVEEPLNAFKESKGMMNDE
Parathyroid hormone/parathyroid hormone-related peptide receptor (Homo sapiens), sequence (Q03431 whole entry, looked up): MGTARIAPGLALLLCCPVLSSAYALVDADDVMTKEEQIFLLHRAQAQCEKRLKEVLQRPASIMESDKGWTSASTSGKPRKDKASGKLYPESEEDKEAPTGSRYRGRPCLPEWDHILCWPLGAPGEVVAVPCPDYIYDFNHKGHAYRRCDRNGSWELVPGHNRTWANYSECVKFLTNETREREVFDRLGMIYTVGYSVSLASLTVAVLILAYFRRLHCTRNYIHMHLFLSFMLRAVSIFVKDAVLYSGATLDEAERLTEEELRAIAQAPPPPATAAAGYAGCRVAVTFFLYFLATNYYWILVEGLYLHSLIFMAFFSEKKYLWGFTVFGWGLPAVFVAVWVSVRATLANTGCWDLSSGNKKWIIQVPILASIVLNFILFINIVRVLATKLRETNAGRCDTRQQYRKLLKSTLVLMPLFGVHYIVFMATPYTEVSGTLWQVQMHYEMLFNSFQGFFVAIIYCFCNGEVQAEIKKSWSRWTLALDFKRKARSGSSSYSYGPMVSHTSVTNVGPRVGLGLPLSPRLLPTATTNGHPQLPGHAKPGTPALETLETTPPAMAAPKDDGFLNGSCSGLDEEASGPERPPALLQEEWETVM

The target in the first assay is T1, Tyrosine-protein phosphatase non-receptor type substrate 1 (Homo sapiens) + Leukocyte surface antigen CD47 (Homo sapiens) (UniProt P78324+Q08722). In words: CD47-SIRPalpha protein protein interaction - HTRF assay qHTS validation (AID 1347058; active = well fitted curve in the direction sought with a large enough effect in the signal ratio, not every such curve was filed as active; the % refers to the signal ratio;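 note: recombinant soluble extracellular CD47 with His tag and biotinylated SIRPalpha domains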). Particulars: TR-FRET HTRF CD47-His / biotin-SIRPalpha binding, ratio 665/615; series mostly up to 38.3 µM. In a few lines:
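TR-FRET read (Ch1/Ch2 ratio) of soluble extracellular CD47 and Avi-biotinylated SIRPalpha domains in PBS pH 7.4 with 0.05% IGEPAL; 7-point compound titration. Sequential 30 min room-temperature steps; non-biotinylated SIRPalpha as control inhibitor.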
On to `CN(C)C(=O)[C@H](O)[C@H](Cc1ccccc1)NC(=O)c1cc2cc(Cl)ccc2[nH]1`, for which the result was inactive.

Consider `O=C(O)c1cccnc1Nc1cccc(C(F)(F)F)c1`, for which the outcome was inactive.

With `CNC[C@H](O)c1ccc(O)c(O)c1`, the outcome was inactive.

Regarding `O=C(CCc1ccc(O)cc1)c1c(O)cc(O)cc1O`, the result was inactive.

As to `C[C@@H](N)C1CCC(C(=O)Nc2ccncc2)CC1` (some centres not stated), the result was inactive.

With `CN(C)CCCC1(c2ccc(F)cc2)OCc2cc(C#N)ccc21` (configuration not stated), the result was inactive.

On to `CCOC(=O)C1=C(O)C(=O)N(Cc2ccccc2)C1`, for which the result was inactive.

Take `COc1cc2c(cc1OC)C1CC(=O)C(CC(C)C)CN1CC2` (configuration not stated): the outcome was inactive.

Turning to `Clc1ccc2c(N3CCN(CCCN4CCN(c5ccnc6cc(Cl)ccc56)CC4)CC3)ccnc2c1`, the outcome was inactive.

Regarding `CC(C)c1ccc2c(c1)c(SC(C)(C)C)c(CC(C)(C)C(=O)O)n2Cc1ccc(Cl)cc1`, the result was inactive.

Regarding `NCCCCNCCCN`, the outcome was inactive.

In the case of `Oc1ccc2ccccc2c1SSc1c(O)ccc2ccccc12`, the result was inactive.

`Cc1cccc(-c2[nH]ncc2-c2ccc3ncccc3n2)n1`: the outcome was inactive.

For `O=C1c2c(O)cc(O)cc2OC(c2ccc(O)c(O)c2)C1O` (configuration not stated), the outcome was inactive.

On to `c1cnc2cc3c(cc2n1)C1CNCC3C1`, for which the outcome was inactive.

For the compound `Cc1c(OCC(F)(F)F)ccnc1CS(=O)c1nc2ccccc2[nH]1` (configuration not stated), the result was inactive.

Regarding `O=c1cc(N2CCOCC2)oc2c(-c3ccccc3)cccc12`, the result was inactive.

In the case of `C[C@H](Cc1ccc(O)c(O)c1)[C@@H](C)Cc1ccc(O)c(O)c1`, the result was inactive.

Take `O=C(c1ccccc1)c1ccc2n1CCC2C(=O)O` (configuration not stated): the outcome was inactive.

With `COc1ccccc1N1CCN(CCN(C(=O)C2CCCCC2)c2ccccn2)CC1`, the outcome was inactive.

For `COc1ccc2cc([C@H](C)C(=O)O)ccc2c1`, the result was inactive.

Consider `Nc1nc(OCc2ccccc2)c2[nH]cnc2n1`, for which the result was inactive.

For the compound `CCN(CC)C(=S)SSC(=S)N(CC)CC`, the result was inactive.

For the compound `CCOC(=O)C(C)Oc1cccc2c(=O)n(CC(=O)Nc3ccc4c(c3)OCCO4)ccc12` (configuration not stated), the result was inactive.

The target in the next assay is T1, Tyrosine-protein phosphatase non-receptor type substrate 1 (Homo sapiens) + Leukocyte surface antigen CD47 (Homo sapiens). The assay is described as follows: CD47-SIRPalpha protein protein interaction - Alpha assay qHTS validation (AID 1347059).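 Note: bead proximity luminescence from CD47 binding SIRPalpha after compound preincubation with SIRPalpha.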 Note: potency is the fitted concentration of half-maximal effect. Conditions: AlphaScreen CD47-His/biotin-SIRPalpha binding, LOPAC; series mostly up to 38.3 µM. The procedure, abridged:
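Biotinylated Avi-tagged SIRPalpha (25 nM) preincubated 30 min with compound, then His-tagged CD47 (12.5 nM) added 30 min; AlphaScreen with Ni-NTA acceptor and streptavidin donor beads. PBS pH 7.4, 0.05% IGEPAL, room temperature; 7-point titrations.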
`O=c1c(O)c(-c2cc(O)c(O)c(O)c2)oc2cc(O)cc(O)c12`: the Potency result is “inactive”.

Take `CN(C)C(=O)[C@H](O)[C@H](Cc1ccccc1)NC(=O)c1cc2cc(Cl)ccc2[nH]1`: the Potency result is “inactive”.

For the compound `O=C(O)c1cccnc1Nc1cccc(C(F)(F)F)c1`, the Potency entry was “inactive”.

In the case of `CNC[C@H](O)c1ccc(O)c(O)c1`, the Potency entry was “inactive”.

Take `O=C(CCc1ccc(O)cc1)c1c(O)cc(O)cc1O`: the Potency entry is “inactive”.

With `O=C1NC(=O)C(c2ccccc2[N+](=O)[O-])=C1Nc1ccc(O)c(Cl)c1`, the Potency entry is “inactive”.

As for `Cc1cc(O)c2c(c1)C(=O)c1cc(O)cc(O)c1C2=O`, the Potency result is “inactive”.

With `C[C@@H](N)C1CCC(C(=O)Nc2ccncc2)CC1` (some centres not stated), the Potency result was “inactive”.

`CN(C)CCCC1(c2ccc(F)cc2)OCc2cc(C#N)ccc21` (configuration not stated): the Potency entry is “inactive”.

Take `O=c1c(O)c(-c2ccc(O)cc2O)oc2cc(O)cc(O)c12`: the Potency is 1850 nM (active).

For `CCOC(=O)C1=C(O)C(=O)N(Cc2ccccc2)C1`, the Potency entry was “inactive”.

`COc1cc2c(cc1OC)C1CC(=O)C(CC(C)C)CN1CC2` (configuration not stated): the Potency result was “inactive”.

With `Clc1ccc2c(N3CCN(CCCN4CCN(c5ccnc6cc(Cl)ccc56)CC4)CC3)ccnc2c1`, the Potency result is “inactive”.

For `CC(C)c1ccc2c(c1)c(SC(C)(C)C)c(CC(C)(C)C(=O)O)n2Cc1ccc(Cl)cc1`, the Potency entry was “inactive”.

For the compound `NCCCCNCCCN`, the Potency result was “inactive”.

In the case of `NC(=NCc1ccccc1)NC(=O)c1nc(Cl)c(N)nc1N`, the Potency entry was “inactive”.

For the compound `Oc1ccc2ccccc2c1SSc1c(O)ccc2ccccc12`, the Potency result was “inactive”.

Consider `CC1(C)C(=O)N(CCN2CCC(C(=O)c3ccc(F)cc3)CC2)c2ccccc21`, for which the Potency entry was “inactive”.

As to `Cc1cccc(-c2[nH]ncc2-c2ccc3ncccc3n2)n1`, the Potency result is “inactive”.

As for `O=C1c2c(O)cc(O)cc2OC(c2ccc(O)c(O)c2)C1O` (configuration not stated), the Potency result was “inactive”.

As for `c1cnc2cc3c(cc2n1)C1CNCC3C1`, the Potency result is “inactive”.

Regarding `Cc1c(OCC(F)(F)F)ccnc1CS(=O)c1nc2ccccc2[nH]1` (configuration not stated), the Potency result was “inactive”.

In the case of `O=c1cc(N2CCOCC2)oc2c(-c3ccccc3)cccc12`, the Potency result is “inactive”.

`CC1(C)NC(=O)N(c2ccc([N+](=O)[O-])c(C(F)(F)F)c2)C1=O`: the Potency entry was “inactive”.

On to `Oc1ccc(-c2nc(-c3ccc(F)cc3)c(-c3ccncc3)[nH]2)cc1`, for which the Potency entry was “inactive”.

On to `C[C@H](Cc1ccc(O)c(O)c1)[C@@H](C)Cc1ccc(O)c(O)c1`, for which the Potency entry is “inactive”.

As to `O=C1c2ccccc2-c2n[nH]c3cccc1c23`, the Potency result was “inactive”.

As to `O=C(c1ccccc1)c1ccc2n1CCC2C(=O)O` (configuration not stated), the Potency entry is “inactive”.

Consider `COc1ccccc1N1CCN(CCN(C(=O)C2CCCCC2)c2ccccn2)CC1`, for which the Potency entry is “inactive”.

With `COc1ccc2cc([C@H](C)C(=O)O)ccc2c1`, the Potency result is “inactive”.

Turning to `Nc1nc(OCc2ccccc2)c2[nH]cnc2n1`, the Potency result is “inactive”.

Consider `CCN(CC)C(=S)SSC(=S)N(CC)CC`, for which the Potency entry is “inactive”.

Consider `O=c1ccc2ccc(O)c(O)c2o1`, for which the Potency result was “inactive”.

As to `Cc1cccc(C#Cc2ccccc2)n1`, the Potency result is “inactive”.

Turning to `CCOC(=O)C(C)Oc1cccc2c(=O)n(CC(=O)Nc3ccc4c(c3)OCCO4)ccc12` (configuration not stated), the Potency result was “inactive”.

The next assay addresses Parathyroid hormone/parathyroid hormone-related peptide receptor (Homo sapiens) (UniProt Q03431). In words: qHTS for PTHR1 Agonists: Optimization Screen against the NCGC LOPAC library (AID 1347079).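 Note: GloSensor cAMP luminescence in HEK-293 GP2 cells expressing human PTHR1 with IBMX.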 Conditions: HEK293 GP2 PTHR1 GloSensor cAMP luminescence, 1 h; series mostly up to 57.1 µM. The procedure, abridged: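 Agonist readout: GloSensor cAMP luminescence, read after 15 min at room temperature. HEK-293-derived GP2 line carries PTHR1; compounds tested as a titration for 1 hr at 37C in presence of IBMX. M-PTH (1-15) served as control.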
On to `O=c1c(O)c(-c2cc(O)c(O)c(O)c2)oc2cc(O)cc(O)c12`, for which the outcome was inactive.

`Nc1ccn([C@@H]2O[C@H](CO)[C@@H](O)C2O)c(=O)n1` (some centres not stated): the outcome was inactive.

With `O=C(O)c1cccnc1Nc1cccc(C(F)(F)F)c1`, the outcome was inactive.

Take `CNC[C@H](O)c1ccc(O)c(O)c1`: the compound was called inactive.

Regarding `OC(CN1CCN(c2cccc(Cl)c2)CC1)C(c1ccccc1)c1ccccc1` (configuration not stated), the outcome was inactive.

As for `O=C(CCc1ccc(O)cc1)c1c(O)cc(O)cc1O`, the compound was called inactive.

Consider `O=C1NC(=O)C(c2ccccc2[N+](=O)[O-])=C1Nc1ccc(O)c(Cl)c1`, for which the call was inactive.

`Cc1cc(O)c2c(c1)C(=O)c1cc(O)cc(O)c1C2=O`: the compound was classed as inactive.

In the case of `COc1cc2nc(N3CCN(C(=O)C4CCCO4)CC3)nc(N)c2cc1OC` (configuration not stated), the compound was classed as inactive.

In the case of `C[C@@H](N)C1CCC(C(=O)Nc2ccncc2)CC1` (some centres not stated), the call was inactive.

Consider `CN(C)CCCC1(c2ccc(F)cc2)OCc2cc(C#N)ccc21` (configuration not stated), for which the outcome was inactive.

For the compound `O=c1c(O)c(-c2ccc(O)cc2O)oc2cc(O)cc(O)c12`, the call was inactive.

As to `COc1cc2c(cc1OC)C1CC(=O)C(CC(C)C)CN1CC2` (configuration not stated), the compound was called inactive.

Take `CC(C)c1ccc2c(c1)c(SC(C)(C)C)c(CC(C)(C)C(=O)O)n2Cc1ccc(Cl)cc1`: the compound was called inactive.

Consider `NCCCCNCCCN`, for which the outcome was inactive.

Regarding `NC(=NCc1ccccc1)NC(=O)c1nc(Cl)c(N)nc1N`, the result was inactive.

Take `Oc1ccc2ccccc2c1SSc1c(O)ccc2ccccc12`: the result was inactive.

On to `CC1(C)C(=O)N(CCN2CCC(C(=O)c3ccc(F)cc3)CC2)c2ccccc21`, for which the compound was classed as inactive.

Turning to `O=C1c2c(O)cc(O)cc2OC(c2ccc(O)c(O)c2)C1O` (configuration not stated), the result was inactive.

Take `Cc1c(OCC(F)(F)F)ccnc1CS(=O)c1nc2ccccc2[nH]1` (configuration not stated): the outcome was inactive.

Turning to `O=c1cc(N2CCOCC2)oc2c(-c3ccccc3)cccc12`, the outcome was inactive.

Consider `CC1(C)NC(=O)N(c2ccc([N+](=O)[O-])c(C(F)(F)F)c2)C1=O`, for which the outcome was inactive.

As to `CC(=O)O[C@H]1C(=O)[C@@]2(C)C([C@H](OC(=O)c3ccccc3)[C@]3(O)C[C@H](OC(=O)[C@H](O)[C@@H](NC(=O)c4ccccc4)c4ccccc4)C(C)=C1C3(C)C)[C@]1(OC(C)=O)CO[C@@H]1C[C@@H]2O` (some centres not stated), the call was inactive.

As for `Oc1ccc(-c2nc(-c3ccc(F)cc3)c(-c3ccncc3)[nH]2)cc1`, the outcome was inactive.

As to `C[C@H](Cc1ccc(O)c(O)c1)[C@@H](C)Cc1ccc(O)c(O)c1`, the result was inactive.

For `O=C1c2ccccc2-c2n[nH]c3cccc1c23`, the call was inactive.

Consider `O=C(c1ccccc1)c1ccc2n1CCC2C(=O)O` (configuration not stated), for which the compound was called inactive.

In the case of `COc1ccccc1N1CCN(CCN(C(=O)C2CCCCC2)c2ccccn2)CC1`, the outcome was inactive.

In the case of `Nc1nc(OCc2ccccc2)c2[nH]cnc2n1`, the compound was called inactive.

In the case of `CCN(CC)C(=S)SSC(=S)N(CC)CC`, the compound was classed as inactive.

Regarding `O=c1ccc2ccc(O)c(O)c2o1`, the compound was classed as inactive.

For the compound `Cc1cccc(C#Cc2ccccc2)n1`, the outcome was inactive.

In the case of `CCOC(=O)C(C)Oc1cccc2c(=O)n(CC(=O)Nc3ccc4c(c3)OCCO4)ccc12` (configuration not stated), the result was inactive.
